MBNL1-CUG inh: blocks human MBNL1 binding to CUG repeat RNA; Q9NR56; TR-FRET MBNL1-His/biotin-(CUG)12 binding, 665/545 ratio; Potency, µM (highest dose often 57.5 µM), actives largely listed as inhibitors; hit rate 0.036% among 280,000; AID 2675; active means well fitted inhibition curve with a large enough effect in the signal ratio, with a control signal flat, not every such curve was filed as active; inconclusive means small, poorly fitted or top-dose-only effect, or effect the other way, or a change in a side signal; inactive means no such curve, though single readings can be large or run the other way; the % refers to the signal ratio
Target sequence (Q9NR56 whole entry, looked up): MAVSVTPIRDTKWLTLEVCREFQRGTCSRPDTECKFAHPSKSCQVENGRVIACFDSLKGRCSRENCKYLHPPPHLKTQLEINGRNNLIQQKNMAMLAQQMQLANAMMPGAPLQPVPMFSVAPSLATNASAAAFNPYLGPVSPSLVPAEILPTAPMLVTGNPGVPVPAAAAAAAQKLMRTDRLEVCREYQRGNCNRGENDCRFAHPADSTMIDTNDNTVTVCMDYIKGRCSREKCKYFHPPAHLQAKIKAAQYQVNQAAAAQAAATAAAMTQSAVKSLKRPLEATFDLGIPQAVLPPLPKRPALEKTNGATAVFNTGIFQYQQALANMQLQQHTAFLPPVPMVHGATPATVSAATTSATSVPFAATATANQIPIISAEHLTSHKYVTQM
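Ratiometric TR-FRET (665 over 545 nm, excitation 340 nm) tracks disruption of MBNL1-His/biotin-(CUG)12 complex after 60 min at room temperature, with compounds at 92 nM to 58 uM final.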
VP16 counter: inhibits Gal4-VP16 luciferase reporter, ROR gamma counter-screen; Potency, µM (titrated, usually from 53.6 µM), most hits filed as inhibitors; AID 2546; Drosophila S2 Gal4-VP16 UAS-luciferase, luminescence, 20 h; hit rate 3.5% among 310,000;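 further: Gal4-VP16 expression switched on by copper sulfate through the metallothionein promoter; nearly all actives have a fitted effect of over 50% in size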
CtBP-E1A inh: inhibitors of CtBP/E1A interaction. AlphaScreen GST-E1A/His-CtBP binding, 1536-well; active compounds read low. activity change, % (test concentration not listed). hit rate 0.49% among 340,000. AID 651724; in the data active means activity change below about -65%; inconclusive means mostly about -30% to -63%
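In 5 uL wells, 23 nL compound meets equimolar GST-E1A and His-CtBP (5X stock 125 nM each) for 2 h, 37 °C. Beads (5X, 50 ug/mL) then 1 h, 37 °C, dark.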
CBFb RUNX1 block: inhibitors of human CBF-beta and RUNX1 interaction | Q01196+Q13951 | AlphaScreen CBFb-His/RUNX1-biotin binding, biochemical | Potency, µM (top dose mostly 59.8 µM), hits mostly inhibitors | 230,000 tested, under 10 active
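CBF-beta (His) and RUNX1 (biotin), 30 nM each; 20 min preassociation; + compound, 15 min; + beads 50 ng each (Ni, streptavidin), 90 min; RT; AlphaScreen read.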
Six1-Eya2 blk: inhibitors of human Six1/Eya2 interaction; AlphaScreen GST-Six1/His-Eya2 binding, biochemical; active compounds read low; hit rate 0.56% among 360,000; activity change, % (no concentration beside the values); Q15475+O00167; in the data active means activity change below about -65%; inconclusive means mostly about -30% to -63%
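AlphaScreen with GST-Six1 and His-Eya2 (5X mix: 250 nM and 500 nM), glutathione donor and nickel acceptor beads; buffer 50 mM Tris pH 8.0, 300 mM NaCl, 1 mM TCEP; 1 h at 37 C in the dark.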
RORg inh: blocks mouse ROR gamma transcriptional activity. P51450. Drosophila S2 Gal4-RORgamma UAS-luciferase reporter, 20 h. Potency, µM (series often up to 53.6 µM), actives largely listed as inhibitors. hit rate 5.4% among 310,000. AID 2551; further: nearly all actives have a fitted effect of over 60% in size
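Drosophila S2 cells stably expressing Gal4-DBD/mouse RORγ fusion under metallothionein promoter plus UAS-luciferase; compound 1 h, then 700 uM CuSO4 induction for 20 h at ambient temperature; inhibition read as reduced luminescence.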
Numbers stand for hits; – = inactive; ? = inconclusive; · = no result shown; [ ] = dose if it differs, or a comment. A selection: hits, their analogues and other compounds. The true share with any hit is near 5.5%. Unless noted, the call rests on the fitted dose curve; in most records, active means well fitted curve in the direction sought with a large enough effect; inconclusive means small, poorly fitted or top-dose-only effect, or another doubt; inactive means no such curve, though single readings can be large; an effect the other way counts as inactive or inconclusive.

SMILES	MBNL1-CUG inh	VP16 counter	CtBP-E1A inh	CBFb RUNX1 block	Six1-Eya2 blk	RORg inh
S=c1nc2c(n[nH]1)c1ccccc1n2CCc1ccccc1	?	1.4µM	–	·	–	2.2µM
C=CCN=C1NN=C(c2ccc3c(c2)OCCO3)CS1	–	5.62µM	–	–	–	4.47µM
O=C(Nc1nnc(-c2ccccc2)o1)c1cccc(N2C(=O)CCC2=O)c1	–	4.5µM	–	?	–	2.5µM
CC(Cc1cccs1)NC(=S)Nc1ccc(Cl)cc1 (centres undefined)	–	14µM	–	–	–	7.1µM
O=C(CCNC(=O)c1ccccc1)OCC(=O)c1cccc(Cl)c1	–	–	–	–	–	–
Cc1nc(NC(=O)CSc2nnc(-c3ccc4c(c3)OCO4)o2)c(Cl)cc1Cl	?	–	–	–	–	–
Cc1ccc(C)c(/C=C/C(=O)c2ccccc(=O)c2O)c1	–[11.5 µM]	5.01µM	–	–	–	3.16µM
COc1cc(NC(=S)NC(=O)c2ccccc2F)ccc1NC(=O)c1cccs1	–	–	–	–	–	?
Cc1cccc(NC(=S)N2CCCCC2)c1	–	18µM	–	–	–	?
Cc1ccc(-n2c(C)c(C)c3c(NCCN(C)C)ncnc32)cc1	–	–	–	·	–	–
Cc1cccc(NC(=S)NC(C)(C)CC(C)(C)C)c1	–	8.91µM	–	–	–	2.24µM
COc1ccc(Cc2nnc(SCC(=O)NCc3ccco3)o2)cc1	–	?	–	–	–	–
Cc1ccc(-n2c(-c3ccc(Cl)cc3Cl)n[nH]c2=S)cc1	–	5µM	–	·	–	3.2µM
COc1ccc(NC(=O)CS(=O)(=O)c2cccc(Cl)c2)cc1	–	–	–	·	–	–
CC(C)n1c(CN(C)c2ccccc2)nc2ccccc21	–	·	–	·	–	·
O=c1c2c(nc3n1CCCCC3)sc1c(O)c(Br)ccc12	–	4.5µM	–	–	–	8.9µM
COc1cc2c(cc1NC(=O)COC(=O)Cn1cnc3ccccc31)oc1ccccc12	–	–[0.365 µM]	–	–	–	2µM
Cc1ccc(C(=O)CC(=O)c2ccccc2C)c(O)c1	–	5.62µM	–	·	–	3.55µM
COc1cc(C(=O)NC(C)C2CC3CCC2C3)ccc1OC(F)F (centres undefined)	·	·	–	·	–	·
Cc1nc(C(F)(F)F)ccc1C(=O)N1CCCC1(C)C(=O)NCC(C)C (centres undefined)	·	·	–	·	–	·
Oc1c(/C=N/Nc2cccc3cccnc23)ccc2ccccc12	?	?	–	–	–	13µM
COc1cc(C)c(CN2CCN(c3ncccn3)CC2)cc1C	·	·	–	·	–	·
Cc1ccc(C2CCN(C(=S)Nc3cccc(C)c3)C2)cc1 (centres undefined)	–	–	–	–	–	7.9µM
CC(NC(=O)C1CCN(S(=O)(=O)c2cccc3nonc23)CC1)c1ccccc1 (centres undefined)	?	–	–	·	–	–
COc1ccc(/C=C/C(=O)NC(=S)NNC(=O)[C@H]2C[C@@H]2c2ccccc2)cc1OC	–	–	–	·	–	–
SMILES	MBNL1-CUG inh	VP16 counter	CtBP-E1A inh	CBFb RUNX1 block	Six1-Eya2 blk	RORg inh
CC(C)C[C@@H](COCc1ccc([N+](=O)[O-])cc1)N1CCN(C(=O)c2ccc(C(F)(F)F)cc2)CCC1=O	·	·	-90	·	-69	·
Oc1ccc(/C=N/Nc2ccc(C(F)(F)F)cn2)cc1	–	?	–	–	–	4.47µM
COCCCNc1nc2c(c(=O)n(C)c(=O)n2C)n1Cc1cccc(OC)c1	?	?	–	–	–	?
CSCCC(NC(=O)c1ccccc1Br)C(=O)N1CCCCCCC1 (centres undefined)	·	·	–	·	–	·
Cc1ccc(Nc2c3c(nc4ncnn24)CC(C)CC3)cc1 (centres undefined)	–	?	–	–	–	17.8µM
O=C(Nc1ccc(N2CCOCC2)cc1)c1ccc([N+](=O)[O-])o1	?	?	–	·	–	11µM
Cc1ccc(-c2cc(C(=O)N3CCOCC3)no2)cc1	–	14µM	–	·	–	7.9µM
COc1ccc(-c2csc(Nc3cc(C)ccn3)n2)cc1C	–	–	·	·	–	?
CC1CCc2c(sc(NC(=O)CSc3ncn[nH]3)c2C#N)C1 (centres undefined)	–	0.079µM	–	–	–	0.32µM
